Assay [1] has as its system Human papillomavirus type 1a protein E7 (residues 44-93). Put plainly: small molecules binding HPV E7 44-93 – biochemical, small-molecule microarray, residues 44-93, 635 nm fluorescence, primary screen (AID 1108).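 Also: E7 fragment applied at 1 µg/mL in TBST for 1 h at 4 C; score combines spot fluorescence with its signal to noise ratio.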 The conditions noted are these: fluorescence 635 nm, higher = more signal.
Assay [2] is described as follows: hepatitis C replication reporter changes, two-sided – Huh7 cells, luciferase reporter, HCV replication inhibitor project, primary screen (AID 1109).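 Also: huh7 hepatoma cells harbouring a luciferase neomycin HCV replicon reporter; luciferase luminescence as measure of HCV replicon replication; test concentration not given here.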 The conditions noted are these: Huh7 HCV replicon luciferase reporter, 48 h; higher = more signal. For orientation: A reporter such as luciferase makes a cellular process visible.
The target in assay [3] is Left-right determination factor 2 (Homo sapiens) (UniProt O00292). As to the kind of experiment: small molecules binding LEFTY2 protein – biochemical, small-molecule microarray, 635 nm fluorescence scan, primary screen (AID 1110). The conditions noted are these: higher = more signal.
Left-right determination factor 2 (Homo sapiens), sequence (O00292 whole entry, looked up): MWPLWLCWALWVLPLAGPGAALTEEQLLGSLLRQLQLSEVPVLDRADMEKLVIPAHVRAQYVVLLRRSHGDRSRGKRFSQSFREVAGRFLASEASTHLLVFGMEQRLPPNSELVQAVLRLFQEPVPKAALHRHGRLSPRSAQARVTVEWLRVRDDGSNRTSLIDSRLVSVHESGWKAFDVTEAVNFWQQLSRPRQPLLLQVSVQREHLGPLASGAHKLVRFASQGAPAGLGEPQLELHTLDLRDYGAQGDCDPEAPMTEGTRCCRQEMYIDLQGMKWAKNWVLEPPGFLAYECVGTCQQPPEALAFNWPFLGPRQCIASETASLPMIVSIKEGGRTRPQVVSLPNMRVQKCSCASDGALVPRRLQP
The target in assay [4] is Calmodulin-1 (Homo sapiens) (UniProt P0DP23). As to the kind of experiment: small molecules binding calmodulin-1 with EGTA – biochemical, small-molecule microarray, Cy5-labelled CALM1, profiling panel (AID 1111).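 Also: labelled calmodulin applied in Tris saline Tween buffer holding calcium plus EGTA and DTT.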 The conditions noted are these: Cy5-CALM1 binding fluorescence, higher = more signal.
Assay [5] has the same target. As to the kind of experiment: small molecules binding Ca-loaded calmodulin-1 – biochemical, small-molecule microarray, Cy5-labelled CALM1, plus calcium, artefact control for SMM control-protein annotation, profiling panel (AID 1112).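 Also: score merges spot fluorescence with signal to noise from triplicate slides.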 The conditions noted are these: Cy5-CALM1 binding fluorescence, higher = more signal.
Assay [6] in a line: probe aWnt5a binding to arrayed compounds – biochemical, biotinylated probe, 635/667 nm fluorescence, primary screen (AID 1113).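 Also: score merges 667 nm fluorescence intensity with signal-to-noise per printed feature.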 The conditions noted are these: small-molecule microarray, higher = more signal.
Assay [7] can be described thus: probe aShh binding to arrayed compounds – biochemical, biotinylated probe, 635/667 nm fluorescence, primary screen (AID 1114).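 Also: probe is biotin-labelled aShh protein from a stem cell growth factor screen; measures binding of labelled protein to compounds printed on the slide; score merges feature fluorescence at 667 nm with signal-to-noise.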 The conditions noted are these: small-molecule microarray, higher = more signal.
Assay [8] can be described thus: probe aNog binding to arrayed compounds – biochemical, biotinylated probe, 635/667 nm fluorescence, primary screen (AID 1115).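 Also: probe is biotinylated aNog protein used at 0.15 µg/mL for 1 h at 4 C; z-score combines 667 nm fluorescence of each spot with its signal to noise.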 The conditions noted are these: small-molecule microarray, higher = more signal.
Assay [9] addresses Torsin-1A-interacting protein 1 (Homo sapiens) (UniProt Q5JTV8). As to the kind of experiment: compound microarray binding of lysate hLAP1 – cell lysate, small-molecule microarray, COS7 lysate, 635/667 nm fluorescence, primary screen (AID 1116). The conditions noted are these: 635 nm fluorescence, higher = more signal.
The target of assay [10] is Alpha-bungarotoxin (Bungarus multicinctus) (UniProt P60615). As to the kind of experiment: compounds binding labelled alpha-BTX control protein – biochemical, small-molecule microarray, Alexa647 label, 635/667 nm fluorescence, artefact control for SMM control protein annotation, profiling panel (AID 1117). The conditions noted are these: alpha-BTX-A647 binding fluorescence, higher = more signal.
Alpha-bungarotoxin (Bungarus multicinctus), sequence (P60615 whole entry, looked up): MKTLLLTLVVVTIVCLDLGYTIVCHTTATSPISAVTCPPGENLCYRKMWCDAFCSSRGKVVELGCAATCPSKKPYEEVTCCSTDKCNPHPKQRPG

Assay [11] has as its target Albumin (Bos taurus) (UniProt P02769). As to the kind of experiment: compounds binding labelled BSA control protein – biochemical, small-molecule microarray, Alexa647 label, 635/667 nm fluorescence, artefact control for SMM control protein annotation, profiling panel (AID 1118).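 Also: score merges 667 nm emission intensity and signal-to-noise per printed compound spot.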 The conditions noted are these: BSA-A647 binding, fluorescence 635 nm, higher = more signal.

Assay [12] can be described thus: probe aXIP binding to arrayed compounds – biochemical, NeuroSMM set, 635/667 nm fluorescence, primary screen (AID 1119).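 Also: probe is the protein aXip251-270 applied at 1 µg/mL to compound-printed slides; binding of probe to printed compounds measured as 667 nm fluorescence plus signal to noise.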 The conditions noted are these: small-molecule microarray, higher = more signal, called active from +8 up or from −8 down.
Assay [13] in a line: probe aNOTCH3 binding on compound microarray – biochemical, small-molecule microarray, 635/667 nm fluorescence, primary screen (AID 1120).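 Also: probe is a biotin-tagged antibody raised against NOTCH3 rather than NOTCH3 protein; score merges spot fluorescence near 667 nm with spot signal to noise.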 The conditions noted are these: higher = more signal.
The nature of assay [14]: probe aNOTCH2 binding on compound microarray – biochemical, small-molecule microarray, 635/667 nm fluorescence, primary screen (AID 1121).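 Also: score merges feature fluorescence read at 667 nm with its signal to noise.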 The conditions noted are these: higher = more signal.
Assay [15] deals with Carbonic anhydrase 2 (Homo sapiens) (UniProt P00918). As to the kind of experiment: compounds binding carbonic anhydrase 2 – biochemical, small-molecule microarray, Alexa647-labelled CAII, profiling panel (AID 1122). The conditions noted are these: CAII-A647 binding fluorescence, higher = more signal.
A short description of assay [16]: COS7 lysate on small-molecule microarray, probe aHis, 635 nm (AID 1123).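 Also: z-score combines 667nm fluorescence intensity with signal-to-noise per printed compound spot.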 The conditions noted are these: COS7 cell lysate, fluorescence, higher = more signal.
Assay [17] is described as follows: probe aLAP1 signal on lysate-treated microarray – cell lysate, small-molecule microarray, COS7 lysate, primary screen (AID 1124).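 Also: lysate comes from COS7 cells expressing LAP1 and is applied at 0.3 µg/mL; score merges spot fluorescence near 667 nm with signal-to-noise over triplicate slides.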 The conditions noted are these: probe aLAP1, fluorescence, higher = more signal.
Assay [18] deals with Sam68 (KHDRBS1). As to the kind of experiment: compounds binding KHDRBS1 protein – biochemical, small-molecule microarray, 635 nm fluorescence, primary screen (AID 1125).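 Also: score merges 667 nm channel intensity with signal to noise over triplicate slides.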 The conditions noted are these: higher = more signal.
The subject of assay [19] is Chordin-like protein 2 (CHRDL2). As to the kind of experiment: compounds binding chordin-like 2 – biochemical, small-molecule microarray, 635 nm fluorescence, primary screen (AID 1126).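 Also: printed compound slides probed with Chrdl2 protein at 4 µg/mL for 1 h at 4 C; score merges 667 nm emission intensity with signal to noise over three replicate slides.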 The conditions noted are these: fluorescence 635 nm, higher = more signal.
Assay [20] concerns the target Concanavalin-A (Canavalia ensiformis) (UniProt P02866). Put plainly: compounds binding concanavalin A lectin – biochemical, small-molecule microarray, Alexa647 label, 635 nm, artefact control for SMM control protein annotation, primary screen (AID 1127).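 Also: z combines 667 nm emission intensity with signal-to-noise across three replicate slides.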 The conditions noted are these: ConA-A647 binding fluorescence, higher = more signal.

This is an account of results in PubChem BioAssay.

Calls of active or inactive are those of the source.

Torsin-1A-interacting protein 1 (Homo sapiens), sequence (Q5JTV8 whole entry, looked up): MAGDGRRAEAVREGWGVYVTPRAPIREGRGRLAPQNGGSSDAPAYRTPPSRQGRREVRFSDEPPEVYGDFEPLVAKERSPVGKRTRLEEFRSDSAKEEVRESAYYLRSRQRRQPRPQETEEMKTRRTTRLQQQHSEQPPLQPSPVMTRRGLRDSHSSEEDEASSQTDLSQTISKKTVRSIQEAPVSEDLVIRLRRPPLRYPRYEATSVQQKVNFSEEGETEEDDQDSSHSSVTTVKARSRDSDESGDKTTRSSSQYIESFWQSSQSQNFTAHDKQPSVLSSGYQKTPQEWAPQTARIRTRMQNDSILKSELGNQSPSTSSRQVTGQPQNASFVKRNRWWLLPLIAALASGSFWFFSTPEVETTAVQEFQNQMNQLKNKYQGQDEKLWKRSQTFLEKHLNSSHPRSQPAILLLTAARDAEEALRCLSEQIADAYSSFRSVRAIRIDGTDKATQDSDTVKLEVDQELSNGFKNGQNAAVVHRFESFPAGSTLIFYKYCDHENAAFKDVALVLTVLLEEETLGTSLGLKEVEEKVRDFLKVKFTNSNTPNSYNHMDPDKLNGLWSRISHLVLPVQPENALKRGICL
Albumin (Bos taurus), sequence (P02769 whole entry, looked up): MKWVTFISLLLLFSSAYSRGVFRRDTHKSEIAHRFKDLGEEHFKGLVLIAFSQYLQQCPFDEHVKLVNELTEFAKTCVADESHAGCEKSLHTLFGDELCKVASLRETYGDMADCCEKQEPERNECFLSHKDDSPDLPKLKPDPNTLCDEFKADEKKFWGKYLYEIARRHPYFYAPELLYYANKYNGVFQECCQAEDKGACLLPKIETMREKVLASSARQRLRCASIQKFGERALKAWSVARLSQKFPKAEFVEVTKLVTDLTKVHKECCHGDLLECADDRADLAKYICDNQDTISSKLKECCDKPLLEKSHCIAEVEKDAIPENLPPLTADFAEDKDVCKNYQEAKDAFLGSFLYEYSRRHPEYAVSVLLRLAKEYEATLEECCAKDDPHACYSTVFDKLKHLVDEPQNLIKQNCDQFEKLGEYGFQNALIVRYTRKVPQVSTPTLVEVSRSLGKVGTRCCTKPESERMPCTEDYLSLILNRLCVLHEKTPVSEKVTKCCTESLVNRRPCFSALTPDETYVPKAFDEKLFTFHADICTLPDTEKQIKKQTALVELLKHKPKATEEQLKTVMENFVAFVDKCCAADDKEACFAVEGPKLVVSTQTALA
Concanavalin-A (Canavalia ensiformis), sequence (P02866 whole entry, looked up): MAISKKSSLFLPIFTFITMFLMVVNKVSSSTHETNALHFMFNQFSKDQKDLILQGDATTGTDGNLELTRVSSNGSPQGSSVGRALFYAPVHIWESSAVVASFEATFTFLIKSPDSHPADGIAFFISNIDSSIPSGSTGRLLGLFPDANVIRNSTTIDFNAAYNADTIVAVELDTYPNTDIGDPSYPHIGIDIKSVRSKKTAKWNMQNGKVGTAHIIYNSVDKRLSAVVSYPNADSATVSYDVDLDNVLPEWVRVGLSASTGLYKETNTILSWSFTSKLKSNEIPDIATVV

As for `CO[C@H]1COC(=O)[C@H](CCSC)NC(=O)CC=C[C@@H](C)[C@H](OC)COC(=O)[C@@H](OCc2ccccc2)C=C[C@@H]1C`, the composite z-score was 0.176 in [1]; 0.753 in assay [3]; -0.841 in [4]; -1.69 in assay [5]; -0.159 in assay [6]; -0.221 in assay [7]. Besides, the composite z-score is -0.483 in assay [8]; 0.0829 in assay [9]; -0.531 in assay [10]; -0.798 in assay [11]; -0.043 in assay [13]; -0.153 in [14]. In addition, the composite z-score in assay [15] is -0.173; in [16], -0.919; in [17], 0.0916; in [18] it was 0.835; in assay [19], 1.45; in assay [20], -0.257. In assay [2], this compound displayed a z-score of -1.4. Moreover, the composite Z-score in [12] is 1.04 (inactive).
Consider `CCOC(=O)[C@H](CC(C)C)NC(=O)CCC1CC(OC(=O)NCCc2ccc(F)cc2)CC2(CCCC(COC(=O)NCc3cccc(C(F)(F)F)c3)O2)O1` (stereo not given in full), for which the composite z-score in assay [1] was 1.38; in assay [3], 0.605; in assay [4], -0.134; in [5] it was -0.448; in assay [6], -0.129; in assay [7], -0.154. For the same compound, the composite z-score in [8] was 0.28; in assay [9], 0.274; in assay [10] it was 0.342; in [11], 0.386; in [13], -0.0003; in [14] it was -0.117. In addition, the composite z-score was 0.475 in assay [15]; 0.953 in assay [16]; -0.0042 in [17]; 1.21 in assay [18]; 0.273 in assay [19]; 0.542 in assay [20]. The same compound came in with a z-score in [2] of -0.0709. Moreover, in [12], the composite Z-score was 1.35 (inactive).
Consider `COC(=O)[C@H](CCSC)NC(=O)CC=C[C@@H](C)CO`, for which the composite z-score in [1] was 0.264; in assay [3] it was 1.58; in [4], -1.12; in [5], -2.32; in assay [6], 0.149; in assay [7], -0.0192. The composite z-score in assay [8] was -0.394; in assay [9], 1.21; in assay [10], -0.614; in [11] it was -0.245; in assay [13] it was -0.0651; in assay [14] it was -0.143. The composite z-score in [15] is 0.0952; in assay [16], 1.42; in assay [17], -0.226; in [18], 1.29; in [19] it was 1.5; in assay [20], 0.483. The compound further gave a z-score in assay [2] of 0.748. In assay [12], the composite Z-score was -0.131 (inactive).
On to `O=C1[C@H]2CCn3c(=O)n(Cc4cc5c(cc4Cl)OCO5)c(=O)n3[C@H]2[C@H](O)[C@@H]2O[C@H]12`, for which the composite z-score in assay [1] is -0.552; in assay [3], 0.269; in assay [4], -0.806; in [5], -0.697; in assay [6], -0.295; in [7] it was -0.237. Moreover, the composite z-score was -0.492 in [8]; 0.054 in [9]; 0.389 in [10]; 0.662 in assay [11]; -0.15 in assay [13]; -0.14 in [14]. Also, the composite z-score in assay [15] was 0.29; in assay [16], 0.242; in assay [17], -0.14; in [18], -0.435; in [19] it was 0.716; in assay [20], -0.0737. The z-score in assay [2] is -1.94. Also, the composite Z-score in assay [12] was -0.0662 (inactive).
Consider `C#CCCCON=C1C[C@@H](O)[C@@H](O)[C@@H]2[C@@H]3C(=O)N([C@@H](C)c4ccccc4)C(=O)[C@@H]3CC[C@@H]12`, for which the composite z-score was -0.31 in [1]; 0.201 in assay [3]; -0.172 in assay [4]; -0.274 in assay [5]; -0.166 in [6]; -0.0553 in assay [7]. Moreover, the composite z-score in assay [8] is 0.167; in assay [9], -0.512; in assay [10] it was 0.46; in assay [11] it was 0.356; in assay [13] it was 0.114; in [14], -0.165. For the same compound, the composite z-score in assay [15] is 0.717; in assay [16], 0.0072; in assay [17], 0.0247; in assay [18], -0.105; in assay [19], -0.13; in [20], 0.123. In assay [2], the z-score was 1.14. Besides, the composite Z-score in [12] was -0.51 (inactive).
Consider `CO[C@H]1COC(=O)CCC[C@H](C)[C@@H](OC)COC(=O)CC=C[C@@H]1C`, for which the composite z-score is -0.431 in assay [1]; 0.966 in assay [3]; -0.946 in assay [4]; -1.1 in assay [5]; -0.191 in [6]; -0.0248 in assay [7]. The composite z-score was -0.267 in assay [8]; 0.387 in assay [9]; 0.0355 in assay [10]; -0.553 in [11]; -0.136 in [13]; -0.0766 in assay [14]. The composite z-score in [15] was -0.298; in assay [16] it was -0.378; in assay [17], -0.0711; in [18], 0.113; in [19] it was 0.896; in [20], -0.427. This compound also showed a z-score in [2] of -1.63. Also, in assay [12], the composite Z-score is 0.168 (inactive).
